Source: PubChem (Broad Institute)
NSD2 HMT inh = inhibitors of human histone methyltransferase NSD2; NSD2 peptide methylation, AlphaScreen, 120 min; inhibition, % at 12.5 µM; O96028; 310,000 compounds, 0.54% hits; AID 743445
Target sequence (O96028 whole entry, looked up): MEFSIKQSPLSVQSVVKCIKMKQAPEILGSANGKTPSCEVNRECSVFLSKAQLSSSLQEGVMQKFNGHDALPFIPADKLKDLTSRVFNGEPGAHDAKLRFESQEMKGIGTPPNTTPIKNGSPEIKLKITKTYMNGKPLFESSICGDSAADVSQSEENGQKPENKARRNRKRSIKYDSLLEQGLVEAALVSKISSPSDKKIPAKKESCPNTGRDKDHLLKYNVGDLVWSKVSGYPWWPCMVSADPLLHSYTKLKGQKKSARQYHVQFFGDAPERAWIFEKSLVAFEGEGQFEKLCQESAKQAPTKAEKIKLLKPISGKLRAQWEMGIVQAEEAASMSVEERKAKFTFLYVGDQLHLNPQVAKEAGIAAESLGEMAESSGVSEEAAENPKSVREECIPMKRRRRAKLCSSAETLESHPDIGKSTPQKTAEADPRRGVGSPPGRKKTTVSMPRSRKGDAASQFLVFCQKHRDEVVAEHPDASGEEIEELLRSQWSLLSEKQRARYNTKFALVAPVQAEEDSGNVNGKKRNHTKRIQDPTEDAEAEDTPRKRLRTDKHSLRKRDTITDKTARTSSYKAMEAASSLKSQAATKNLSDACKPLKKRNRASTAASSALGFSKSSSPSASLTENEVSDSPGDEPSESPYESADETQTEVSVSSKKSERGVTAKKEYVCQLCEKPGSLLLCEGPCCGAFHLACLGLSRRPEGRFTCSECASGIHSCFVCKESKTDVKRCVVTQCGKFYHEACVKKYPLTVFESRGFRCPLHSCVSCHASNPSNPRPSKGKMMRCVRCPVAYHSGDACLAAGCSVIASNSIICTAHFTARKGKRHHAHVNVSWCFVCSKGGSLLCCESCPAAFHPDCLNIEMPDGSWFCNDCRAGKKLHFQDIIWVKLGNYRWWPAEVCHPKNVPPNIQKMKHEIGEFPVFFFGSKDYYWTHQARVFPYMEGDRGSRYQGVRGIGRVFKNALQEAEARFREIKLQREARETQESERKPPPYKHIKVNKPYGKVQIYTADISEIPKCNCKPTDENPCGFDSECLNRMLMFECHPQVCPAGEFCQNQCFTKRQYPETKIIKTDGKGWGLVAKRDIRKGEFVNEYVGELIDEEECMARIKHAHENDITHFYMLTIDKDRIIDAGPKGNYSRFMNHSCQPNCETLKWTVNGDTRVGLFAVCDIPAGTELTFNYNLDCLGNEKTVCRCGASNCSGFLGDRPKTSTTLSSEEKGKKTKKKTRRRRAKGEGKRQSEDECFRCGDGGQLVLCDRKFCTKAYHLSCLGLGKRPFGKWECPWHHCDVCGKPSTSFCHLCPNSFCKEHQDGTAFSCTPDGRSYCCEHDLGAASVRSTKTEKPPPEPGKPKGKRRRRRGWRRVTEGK
MITF TRPM1 HTS = MITF TRPM1 promoter activation in melanoma cells | SK-MEL-5 TRPM1-promoter luciferase, 24 h; % of positive control, neutral wells = 0 | activation, % at 12.5 µM | 300,000 compounds, 0.75% hits;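 active means mean activation of at least 80% with every replicate also reaching 80%; inconclusive means mean reaches 80% but some replicate falls short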;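 further: 0% = neutral control wells and 100% = parthenolide positive control wells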
Wnt bcat act = activators of Wnt/beta-catenin signaling | Wnt/beta-catenin reporter cell assay, activator, plate reader | activation, % at 9.35 µM | 300,000 compounds, 1.2% hits | AID 743398; in the data active means activation above about 30%, passing the limit was not always enough; inconclusive means no clear call, values can overlap the other calls;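 further: 0% = neutral control wells and 100% = positive control wells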
GSIS activator = primary screen for activators of insulin secretion dependent on glucose, INS-1E cells, GLuc reporter luminescence. INS-1E GLuc reporter insulin secretion, 2-3 h. activation, % at 16.6 µM. 370,000 compounds, 0.61% hits. AID 743287;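 active means lowest replicate activation of at least 40%, so every replicate reaches that level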;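 further: 0% = median of neutral control wells and 100% = median of IBMX positive control wells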
miR-122 sensor = blocks miR-122 activity in Huh7 sensor cells; Huh7 miR-122 Renilla luciferase sensor, 48 h; neutral wells = 0, positive control = 100; activation (reporter increase), % at 12.5 µM; 340,000 compounds, 0.3% hits; AID 602342;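 active means mean replicate activation score at least 90 and every replicate individually at or above 90; inconclusive means only one of the two criteria met; inactive means neither criterion met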;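 further: higher luciferase means less miR-122 activity so hits act as miR-122 inhibitors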
DYRK1A inh = blocks rat Dyrk1A kinase activity. Q63470. ADP-Glo luminescence, NFATc1 peptide. inhibition, % at 12.5 µM. 310,000 compounds, 0.43% hits. AID 504441;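 further: plate controls were vehicle with enzyme for no effect and no enzyme for full effect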
* = called active by the depositor; ? = inconclusive; . = no result shown; [ ] = another dose, or the depositor's remark. Hits are enriched below; roughly 2.4% of the tested compounds scored in any of these assays. Unless noted, no stated cut-off is given here; in the data, active means inhibition above about 50%; inactive means the rest.

SMILES	NSD2 HMT inh	MITF TRPM1 HTS	Wnt bcat act	GSIS activator	miR-122 sensor	DYRK1A inh
CCS(=O)(=O)N1Cc2ccccc2CC1C(=O)NCC12CC3CC(CC(C3)C1)C2 (stereo not drawn)	-0.2	.	-3.2	.	256.2*	-2.9
Clc1ccc(OCCSc2ncccn2)cc1	-1.8	99.5*	.	.	-5.8	5.7
CN(C)C(=O)c1cccc(-c2ccc([C@@H]3[C@@H](CO)N4C(=O)CN(C(=O)Cc5ccccc5)C[C@H]34)cc2)c1	.	.	.	3.1	.	.
Cc1cccc(COc2ccc(/C=N/NC(=O)c3nnn(-c4nonc4N)c3CN3CCCCC3)cc2)c1	-1.8	18.7	3.8	9.3	.	0.1
C1CCN(CCCNC2C3CC4CC(C3)CC2C4)C1 (stereo not drawn)	1.5	10.2	-3.7	40.3*	2.0	-7.2
COc1ccc(-c2cc(=O)c3c(C)cc(O)cc3o2)cc1	-3.3	75.1	67.4*	3.5	.	8.2
Cc1cc(C(=O)CN2C(=O)NC3(CCCCC3)C2=O)c(C)n1Cc1ccco1	.	?	73.3*	-4.6	-1.0	-1.4
O=C(C[C@@H]1C[C@H]2c3cc(NC(=O)NC4CCCC4)ccc3O[C@H]2[C@H](CO)O1)NCc1ccccc1F	.	.	.	6.1	-1.5[16.7 µM]	.
COc1cc(S(=O)(=O)NCc2cccnc2)c(OC)cc1Br	0.8	.	-0.2	.	108.2*	-3.5
COc1cc2cnc(CCCC#N)cc2cc1OC	.	-8.4	-4.5	.	-2.9	6.4
CCCNC(=O)NC[C@H]1[C@H](c2ccc(C3=CCCC3)cc2)[C@H](CO)N1C(C)=O	.	.	.	-6.7	-21.4[16.7 µM]	.
CCN(CC)c1ccc2nc3ccc(N)cc3[n+](-c3ccccc3)c2c1	71.8*	-92.9	-17.9	-74.7	.	15.5
O=C(NC1CCCC1)c1cc(-c2ccc(Cl)cc2)on1	-4.3	132.1*	30.3*	10.2	-5.7	-4.4
CN(C)C(=O)c1ccc(-c2ccc([C@@H]3[C@H]4CN(C(=O)C5CC5)CC(=O)N4[C@H]3CO)cc2)cc1	.	.	.	15.0	.	.
COc1ccc(NS(=O)(=O)c2cc(NC(=O)c3cnccn3)ccc2N2CCCC2)cc1	-0.8	4.7	-0.7	4.5	104.1*	-1.1
O=C(NC1CCCC1)c1cc(-c2ccc(F)cc2)on1	-3.2	62.1	-2.0	0.0	-6.9	2.8
CN(C)N=Nc1ccc(S(N)(=O)=O)cc1	13.5	-3.8	-1.2	-0.4	-8.5	-2.4
COC(=O)C1=C(C)N(Cc2ccccc2)C(=NCc2cccc(C(F)(F)F)c2)N[C@H]1c1cccc(C(F)(F)F)c1	.	-94.1	.	.	.	-5.8
COc1ccc(/C=C2\SC(=O)N(CCCC(=O)Nc3ccc(C(=O)O)cc3)C2=O)cc1OC	0.8	1.0	0.5	-7.7	-5.7	-7.0
CCOc1cc(S(=O)(=O)NCCc2ccccc2C)c(OCC)cc1-n1cnnn1	6.9	0.9	-2.8	-36.9	125.6*	-2.6
C[C@@H]1CN([C@H](C)CO)S(=O)(=O)c2ccc(-c3cccc(C#N)c3)cc2O[C@H]1CN(C)C(=O)C1CC1	.	.	.	3.0	0.8[16.7 µM]	.
Cc1c(C(=O)Nc2cccc(F)c2)cnn1-c1ccccc1	-2.8	108.9*	23.0	-6.6	-2.8	-1.7
O=C(NN1CCCCC1)c1cnn2c(C(F)F)cc(-c3ccccc3)nc12	3.1	4.1	-7.4	5.3	.	1.2
Cc1ccc(NC(=O)C(c2ccccc2)N2CCN(CC(=O)N3CCOCC3)CC2)cc1 (stereo not drawn)	-1.5	22.2	33.1*	.	1.8	8.3
CN1CCN(CCCNC(=O)c2ccc(/C=C3\Sc4ccccc4N(Cc4ccccc4F)C3=O)cc2)CC1	7.0	12.4	10.1	120.1*	.	-0.6
SMILES	NSD2 HMT inh	MITF TRPM1 HTS	Wnt bcat act	GSIS activator	miR-122 sensor	DYRK1A inh
Cc1nnc2sc(-c3ccc(N(C)C)cc3)nn2c1=O	3.9	108.7*	24.4	-6.4	10.0	-0.5
O=C(NC1CCCCC1)c1cc(C2CC2)nn1-c1ccccc1	14.2	-8.7	-1.6	-27.4	2.4	0.0
CCCN1C[C@@H](C)[C@H](OC)CN(C)C(=O)c2ccc(NC(=O)c3cccc(OC)c3)cc2OC[C@@H]1C	.	.	.	6.6	.	.
COc1cc2c(cc1OC)/C(=C/C(=O)c1ccc(OC)c([N+](=O)[O-])c1)NCC2	4.4	1.0	0.4	51.1*	.	-1.8
CCCNc1cc(C)oc(=O)c1C(=O)CCC	-0.6	9.9	.	88.1*	-2.8	-0.9
C[C@@H]1CN([C@@H](C)CO)C(=O)c2cc(NC(=O)Nc3ccccc3)ccc2O[C@@H]1CN(C)S(=O)(=O)c1ccc(Cl)cc1	.	.	.	-7.0	40.8[16.7 µM]	.
COc1ccc(F)cc1C(=O)C1CCCN(C(=O)c2ccc(C(C)=O)s2)C1 (stereo not drawn)	1.3	11.4	-1.1	76.1*	.	-1.7
O=C(CSc1nnc(-c2ccco2)n1Cc1ccccc1)c1ccccc1	1.6	91.2*	.	.	3.4	4.3
O=C(Nc1ccccc1F)N1CC(=O)N2[C@H](CO)[C@H](c3ccc(C#CC4CC4)cc3)[C@H]2C1	.	.	.	-10.1	.	.
O=C(CNC(=O)OCc1ccccc1)NC1CCCCCC1	-5.1	11.3	-1.8	-11.3	-4.2	-1.1
CCc1ccc(NS(=O)(=O)c2ccc(OC)c3ncccc23)cc1	3.2	-5.9	-1.6	-1.9	173.2*	-0.7
CCN(CC)C(=O)Cn1cc(C(=O)C(=O)NCCCN2CCOCC2)c2ccccc21	-0.7	6.6	2.4	14.6	-3.4	2.5
COc1ccc(C(C#N)=Cc2ccc(N(C)CCC#N)cc2)cc1	-0.7	.	31.0*	6.8	14.9	.
O=C([C@H]1[C@H](CO)[C@H]2Cn3c(cccc3=O)[C@H]2N1Cc1ccccn1)N1CCC(Cc2ccccc2)CC1	.	.	.	6.6	.	.
O=C(NCC(c1ccco1)N1CCCC1)c1cc(=O)[nH]c2ccccc12 (stereo not drawn)	-0.2	-11.8	58.1*	2.3	.	.
N#C/C(=C\c1cn(Cc2ccccc2F)c2ccccc12)C(=O)NCc1ccco1	2.0	-2.4	.	55.7*	.	-7.7
CC(C)NC(=O)Nc1ccc2c(c1)C(=O)N([C@@H](C)CO)C[C@H](C)[C@H](CN(C)S(=O)(=O)c1cn(C)cn1)OCCCC[C@@H](C)O2	.	.	.	21.7	3.5[16.7 µM]	.
CCCCCn1c(CN2CCN(CCO)CC2)nc2c1c(=O)n(C)c(=O)n2C	.	-4.4	-1.7	.	.	1.9
COC(=O)[C@H]1[C@H](CO)[C@H]2Cn3c(ccc(-c4ccccc4F)c3=O)[C@H]2N1CC1CCCC1	.	.	.	-13.4	6.7[16.7 µM]	.
CCOc1cccc(C(=O)N(Cc2ccco2)C2CCS(=O)(=O)C2)c1 (stereo not drawn)	-1.6	-1.7	.	.	2.5	-10.5
CCOc1ccccc1OCCC(=O)NNC(=O)Cn1nc(C)cc1C	4.1	-3.6	1.9	52.7*	-0.9	9.5
Cc1ccc(NC(=O)/C=C/c2ccc3c(c2)OCO3)nc1	-0.8	?	30.2*	.	.	1.5
C/C(=N\NC(=O)c1ccc(Cl)c(Cl)c1)c1ccc(Br)s1	-2.9	-4.5	.	102.5*	.	0.7
CCS(=O)(=O)N1CC(=O)N2[C@@H](CO)[C@H](c3ccc(-c4ccccc4C)cc3)[C@@H]2C1	.	.	.	6.7	.	.
Cc1ccc(-n2sc3ccccc3c2=O)cc1	3.6	25.2	-1.7	5.7	.	-2.0
